The source of these data is publication PMC7862700, “An all-to-all approach to the identification of sequence-specific readers for epigenetic DNA modifications on cytosine”.

Holding throughout (assay): DAPPL (digital affinity profiling via proximity ligation, sequencing); 10 mM Tris-HCl pH 7.5, 50 mM NaCl, 1 mM DTT, 4% glycerol, room temperature, 30 min; GST-TFs on glutathione beads, 16-mer random dsDNA library, 0.1% formaldehyde crosslink after washing; high values mean tight binding
Conditions in all cases: protein: recombinant; tags: N-terminal GST; dsDNA, one strand shown

Test [1] addresses T1, ELK4 (Homo sapiens, UniProt P28324-2 1-405).
T1 sequence: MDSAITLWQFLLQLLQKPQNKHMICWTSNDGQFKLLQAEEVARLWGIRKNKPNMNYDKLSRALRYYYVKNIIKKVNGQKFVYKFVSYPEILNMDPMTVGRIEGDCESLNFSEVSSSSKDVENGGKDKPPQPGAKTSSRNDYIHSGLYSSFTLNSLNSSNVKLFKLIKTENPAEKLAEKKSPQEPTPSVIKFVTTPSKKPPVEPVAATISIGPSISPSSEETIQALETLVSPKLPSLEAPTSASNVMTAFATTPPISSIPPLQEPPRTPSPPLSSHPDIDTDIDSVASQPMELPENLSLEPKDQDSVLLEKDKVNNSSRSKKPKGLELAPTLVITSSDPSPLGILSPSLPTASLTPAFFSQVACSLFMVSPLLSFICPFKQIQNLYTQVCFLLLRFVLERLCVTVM
The procedure, abridged: (§1)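 Sequencing on an Illumina NextSeq500 followed washing, crosslinking with 0.1% formaldehyde, proximity ligation (BsaI/T4 ligase, 1 h, 37 °C) and PCR amplification of pools that had been incubated for 30 min at room temperature with 200 nmole of a random double-stranded 16-mer DNA library in Tris/NaCl/DTT/glycerol buffer. Each pool held DNA-barcoded human transcription factors, expressed in yeast as GST fusions and captured on glutathione beads, plus a tag-only sample. Binding signal is a hexamer's read frequency for a factor divided by its frequency in the tag-only sample.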

The target in test [2] is T2, ELF3 (Homo sapiens, UniProt P78545 1-371).
T2 sequence: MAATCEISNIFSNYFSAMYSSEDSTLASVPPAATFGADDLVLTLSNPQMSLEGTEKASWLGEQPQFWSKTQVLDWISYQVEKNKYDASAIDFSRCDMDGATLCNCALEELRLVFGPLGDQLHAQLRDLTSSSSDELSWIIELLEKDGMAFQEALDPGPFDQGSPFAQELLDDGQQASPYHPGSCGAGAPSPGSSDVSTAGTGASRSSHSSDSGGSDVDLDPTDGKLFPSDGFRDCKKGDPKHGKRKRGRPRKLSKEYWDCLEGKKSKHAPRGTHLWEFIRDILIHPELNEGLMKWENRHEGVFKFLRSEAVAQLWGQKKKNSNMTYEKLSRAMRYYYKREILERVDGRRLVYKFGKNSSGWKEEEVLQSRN
The procedure, abridged:
as §1

Test [3] deals with ETV1 (Homo sapiens, UniProt P50549 1-477). The procedure, abridged: as §1
Test [4] addresses T3, ERF (Homo sapiens, UniProt P50548 1-548).
T3 sequence: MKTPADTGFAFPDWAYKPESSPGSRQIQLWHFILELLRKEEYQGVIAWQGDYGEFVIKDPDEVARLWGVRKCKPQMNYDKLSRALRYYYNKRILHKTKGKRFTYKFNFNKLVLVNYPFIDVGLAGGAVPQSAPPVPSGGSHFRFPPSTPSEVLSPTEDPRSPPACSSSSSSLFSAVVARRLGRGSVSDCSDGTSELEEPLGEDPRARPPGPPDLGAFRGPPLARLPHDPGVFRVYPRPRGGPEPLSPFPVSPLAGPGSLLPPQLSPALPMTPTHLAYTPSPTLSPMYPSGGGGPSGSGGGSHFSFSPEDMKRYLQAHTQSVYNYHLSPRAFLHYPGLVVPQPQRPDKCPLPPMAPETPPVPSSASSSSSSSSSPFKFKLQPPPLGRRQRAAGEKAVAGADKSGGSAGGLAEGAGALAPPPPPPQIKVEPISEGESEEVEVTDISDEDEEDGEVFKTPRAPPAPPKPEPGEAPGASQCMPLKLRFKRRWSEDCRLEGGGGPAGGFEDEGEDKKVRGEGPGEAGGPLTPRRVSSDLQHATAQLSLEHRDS
The procedure, abridged: as §1

For test [5], the target named is T4, ETV3L (Homo sapiens, UniProt Q6ZN32 1-361).
T4 sequence: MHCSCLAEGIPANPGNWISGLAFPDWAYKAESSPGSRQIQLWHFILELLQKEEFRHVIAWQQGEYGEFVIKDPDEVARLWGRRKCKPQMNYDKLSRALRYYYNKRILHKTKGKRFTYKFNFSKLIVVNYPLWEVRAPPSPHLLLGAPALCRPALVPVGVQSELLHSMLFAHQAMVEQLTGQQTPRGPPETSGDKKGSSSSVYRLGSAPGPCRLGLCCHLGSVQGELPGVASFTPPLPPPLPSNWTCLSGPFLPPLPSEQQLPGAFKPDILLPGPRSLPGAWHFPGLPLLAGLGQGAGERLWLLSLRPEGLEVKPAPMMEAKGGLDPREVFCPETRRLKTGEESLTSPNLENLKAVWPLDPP
The procedure, abridged: as §1

Test [6] has as its target T5, ETS2 (Homo sapiens, UniProt P15036 1-469).
T5 sequence: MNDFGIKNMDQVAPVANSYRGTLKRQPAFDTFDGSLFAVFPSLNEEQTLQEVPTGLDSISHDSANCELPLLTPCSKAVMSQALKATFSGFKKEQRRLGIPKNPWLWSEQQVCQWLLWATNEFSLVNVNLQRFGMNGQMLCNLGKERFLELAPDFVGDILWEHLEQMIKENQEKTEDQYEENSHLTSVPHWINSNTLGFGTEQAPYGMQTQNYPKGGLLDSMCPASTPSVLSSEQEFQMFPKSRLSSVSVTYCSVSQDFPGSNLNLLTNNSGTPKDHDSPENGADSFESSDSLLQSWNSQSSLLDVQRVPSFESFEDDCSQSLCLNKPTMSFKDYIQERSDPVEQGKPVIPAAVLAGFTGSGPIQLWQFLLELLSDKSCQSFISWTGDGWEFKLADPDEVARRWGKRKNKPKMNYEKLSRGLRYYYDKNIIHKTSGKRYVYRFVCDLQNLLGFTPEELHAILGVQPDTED
The method in brief:
as §1

The target in test [7] is T6, SPDEF (Homo sapiens, UniProt O95238 1-335).
T6 sequence: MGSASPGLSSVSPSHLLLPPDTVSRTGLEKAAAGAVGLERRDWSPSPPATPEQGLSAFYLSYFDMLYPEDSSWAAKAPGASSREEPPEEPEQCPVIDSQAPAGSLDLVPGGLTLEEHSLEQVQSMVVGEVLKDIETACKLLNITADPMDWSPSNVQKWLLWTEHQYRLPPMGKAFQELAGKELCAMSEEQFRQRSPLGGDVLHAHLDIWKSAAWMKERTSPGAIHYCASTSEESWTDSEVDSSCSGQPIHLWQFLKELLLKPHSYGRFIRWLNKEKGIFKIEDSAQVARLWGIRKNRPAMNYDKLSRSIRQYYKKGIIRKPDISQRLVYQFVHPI
The procedure, abridged:
as §1

The target in test [8] is T7, ETV7 (Homo sapiens, UniProt Q9Y603 1-341).
T7 sequence: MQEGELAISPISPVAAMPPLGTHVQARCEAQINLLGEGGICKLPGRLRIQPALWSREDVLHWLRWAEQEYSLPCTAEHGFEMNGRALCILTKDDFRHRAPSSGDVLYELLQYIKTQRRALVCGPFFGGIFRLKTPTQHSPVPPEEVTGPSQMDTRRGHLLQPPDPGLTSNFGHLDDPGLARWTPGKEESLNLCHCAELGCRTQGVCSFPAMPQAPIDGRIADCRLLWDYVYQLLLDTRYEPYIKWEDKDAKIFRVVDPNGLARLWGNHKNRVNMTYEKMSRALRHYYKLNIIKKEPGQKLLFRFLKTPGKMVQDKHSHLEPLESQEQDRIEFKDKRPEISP
The procedure, abridged: as §1

Test [9] has as its target T8, ETV3 (Homo sapiens, UniProt P41162-2 1-143).
T8 sequence: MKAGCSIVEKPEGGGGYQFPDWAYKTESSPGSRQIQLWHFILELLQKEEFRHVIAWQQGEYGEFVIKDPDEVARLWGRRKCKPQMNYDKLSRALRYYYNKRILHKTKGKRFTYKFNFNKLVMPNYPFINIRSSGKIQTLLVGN
The procedure, abridged: as §1

Test [10] has as its target ETV6 (Homo sapiens, UniProt P41212 1-452). The procedure, abridged: as §1

ETV1, sequence (P50549 whole entry): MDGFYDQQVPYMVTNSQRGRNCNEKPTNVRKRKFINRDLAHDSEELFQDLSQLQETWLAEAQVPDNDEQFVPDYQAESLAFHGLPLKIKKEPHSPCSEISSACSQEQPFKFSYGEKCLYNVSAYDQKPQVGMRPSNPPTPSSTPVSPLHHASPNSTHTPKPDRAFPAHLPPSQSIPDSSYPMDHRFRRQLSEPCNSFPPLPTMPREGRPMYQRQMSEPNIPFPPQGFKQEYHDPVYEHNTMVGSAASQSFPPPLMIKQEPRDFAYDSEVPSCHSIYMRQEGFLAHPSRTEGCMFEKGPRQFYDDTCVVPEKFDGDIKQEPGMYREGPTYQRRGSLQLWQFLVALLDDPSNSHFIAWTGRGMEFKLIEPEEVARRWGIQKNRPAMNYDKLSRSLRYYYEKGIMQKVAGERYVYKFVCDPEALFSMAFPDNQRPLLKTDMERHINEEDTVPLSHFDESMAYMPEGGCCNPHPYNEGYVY
ETV6, sequence (P41212 whole entry): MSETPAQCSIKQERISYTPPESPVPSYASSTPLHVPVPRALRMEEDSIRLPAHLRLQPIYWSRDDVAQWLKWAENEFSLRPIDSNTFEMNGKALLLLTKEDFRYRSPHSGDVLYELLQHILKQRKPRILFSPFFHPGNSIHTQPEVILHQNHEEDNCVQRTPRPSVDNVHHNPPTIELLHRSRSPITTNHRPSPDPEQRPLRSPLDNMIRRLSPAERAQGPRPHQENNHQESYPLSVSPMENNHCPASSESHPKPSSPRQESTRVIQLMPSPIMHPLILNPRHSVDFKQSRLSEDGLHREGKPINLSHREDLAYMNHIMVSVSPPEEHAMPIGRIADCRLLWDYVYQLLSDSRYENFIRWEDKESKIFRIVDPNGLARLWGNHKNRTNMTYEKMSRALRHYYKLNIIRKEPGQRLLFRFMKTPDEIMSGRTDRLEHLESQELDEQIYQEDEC

With CAAACA, the binding signal in [1] was 1.13 fold enrichment (6-mer frequency, TF over GST control); in test [2], 1.21 fold enrichment (6-mer frequency, TF over GST control); in test [3] it was 1.09 fold enrichment (6-mer frequency, TF over GST control); in [4], 1.08 fold enrichment (6-mer frequency, TF over GST control); in test [5], 1.12 fold enrichment (6-mer frequency, TF over GST control); in test [6] it was 1.16 fold enrichment (6-mer frequency, TF over GST control). The binding signal was 1.12 fold enrichment (6-mer frequency, TF over GST control) in [7]; 1.07 fold enrichment (6-mer frequency, TF over GST control) in test [8]; 1.13 fold enrichment (6-mer frequency, TF over GST control) in test [9]; 1.1 fold enrichment (6-mer frequency, TF over GST control) in test [10].
